RORg inh: ROR gamma (mouse) transcription inhibition. Drosophila S2 Gal4-RORgamma UAS-luciferase reporter, 20 h. Potency, µM (series often up to 53.6 µM), without a hit: at the top dose activity change, negative = inhibition, most hits filed as inhibitors. AID 2551. 310,000 tested, 5.4% active; note: nearly all actives have a fitted effect of over 60% in size
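Luciferase reporter read in Schneider cells carrying Gal4-RORγ (mouse) and UAS-Photinus luciferase; cells given compound 1 h before 700 uM copper sulfate induction, then incubated 20 h at ambient temperature.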
VP16 counter: Gal4-VP16 reporter inhibition counter-screen; Potency, µM (series often up to 53.6 µM), inactives show at the top dose activity, negative = inhibition, hits mostly inhibitors; AID 2546; Drosophila S2 Gal4-VP16 UAS-luciferase, luminescence, 20 h; 310,000 tested, 3.5% active;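 note: Gal4-VP16 expression switched on by copper sulfate through the metallothionein promoter; nearly all actives have a fitted effect of over 50% in size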
TDP1 cell noCPT: qHTS for Inhibitors of human tyrosyl-DNA phosphodiesterase 1 (TDP1): qHTS in cells in absence of CPT; Potency, µM (highest dose often 46.2 µM), for the others: at the top dose activity change, negative = growth inhibition, usual class: inhibitors; AID 686978, 2013; 420,000 tested, 15% active; DT40 Tdp1-/- hTDP1 cells, no CPT, ATP luminescence, 48 h; note: nearly all actives have a fitted effect of over 55% in size
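Chicken DT40 Tdp1-/- cells complemented with human TDP1, screened without camptothecin (DMSO vehicle only), 400 cells/well. Compounds pin-transferred, cells incubated at 37 °C for at least 48 hr. Growth read as ATP-dependent luminescence (CellTiter-Glo, 30 min at RT).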
TDP1 cell CPT: DT40-hTDP1 cell growth loss with CPT. chicken DT40 Tdp1-/-;hTDP1 cells + 20 nM CPT, ATP luminescence, 48 h. Potency, µM (highest dose often 46.2 µM), without a hit: top-dose activity change, negative = growth inhibition, hits mostly inhibitors. 420,000 tested, 12% active. AID 686979; note: nearly all actives have a fitted effect of over 55% in size
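Chicken DT40 Tdp1-/- cells stably complemented with human TDP1 were seeded at 400 cells/well in medium containing 20 nM camptothecin, exposed to pin-transferred compounds, and grown at 37 °C for at least 48 hr. Viability was read as ATP luminescence.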
TDP1 inh: inhibitors of human tyrosyl-DNA phosphodiesterase TDP1. Q9NUW8. recombinant TDP1, AlphaScreen DNA substrate cleavage. Potency, µM (top dose mostly 130 µM), for the others: top-dose activity change, negative = inhibition, usual class: inhibitors. 350,000 tested, 0.28% active; note: nearly all actives have a fitted effect of over 40% in size
Target sequence (Q9NUW8 whole entry, looked up): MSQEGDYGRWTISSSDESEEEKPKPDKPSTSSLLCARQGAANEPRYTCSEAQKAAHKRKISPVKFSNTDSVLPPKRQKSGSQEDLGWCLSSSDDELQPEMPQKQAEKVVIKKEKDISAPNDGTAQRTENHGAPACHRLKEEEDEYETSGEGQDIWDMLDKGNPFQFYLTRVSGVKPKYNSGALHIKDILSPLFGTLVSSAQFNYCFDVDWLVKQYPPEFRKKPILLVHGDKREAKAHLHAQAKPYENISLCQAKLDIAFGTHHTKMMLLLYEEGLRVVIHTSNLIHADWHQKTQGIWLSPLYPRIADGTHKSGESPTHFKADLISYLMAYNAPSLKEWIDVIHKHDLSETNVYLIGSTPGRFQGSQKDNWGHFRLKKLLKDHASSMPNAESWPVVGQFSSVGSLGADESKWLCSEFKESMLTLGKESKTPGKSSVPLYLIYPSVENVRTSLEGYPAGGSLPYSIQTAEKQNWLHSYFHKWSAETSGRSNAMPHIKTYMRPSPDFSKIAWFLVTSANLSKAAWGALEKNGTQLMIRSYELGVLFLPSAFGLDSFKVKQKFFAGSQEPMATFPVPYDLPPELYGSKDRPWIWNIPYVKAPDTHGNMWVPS
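Enzyme-compound mixtures sat 15 min at room temperature, followed by a 5 min reaction with 15 nM final substrate and 10 min with AlphaScreen beads. Recombinant human Tdp1 was used at 1 nM final.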
* hit, by the source's call; ? = inconclusive; / = not tested or not shown; [ ] = dose if it differs, or a comment. A selection: hits, their analogues and other compounds. The true share with any hit is near 19%. Calls come from the whole dose curve; as a rule, active = well fitted curve in the direction sought with a large enough effect; inconclusive = small, poorly fitted or top-dose-only effect, or another doubt; inactive = no such curve, though single readings can be large; an effect the other way counts as inactive or inconclusive. % is set by controls: 0 for no effect and ±100 for the full control effect; potency is the fitted concentration of half-maximal effect.

SMILES	RORg inh	VP16 counter	TDP1 cell noCPT	TDP1 cell CPT	TDP1 inh
Cn1c(SCc2cc(=O)[nH]c3ccccc23)nnc1-c1ccc(Br)cc1	18%	1%	?	?	-2%
Nc1ccc(C(=O)Nc2ccc(NC(=O)c3ccco3)c(O)c2)cc1	13%	-1%	16µM*	?	-5%
O=C(Nc1ccc(Cl)c(Cl)c1)OCCNC(=O)c1cccc(Cl)c1	-5%	-17%	12µM*	6.5µM*	5%
Cc1nnc(SCC(=O)N/N=C/c2ccc(-c3ccc(C)c(Cl)c3)o2)s1	-9%	-25%	?	?	-1%
NS(=O)(=O)c1cccc(NC(=O)COC(=O)c2cc(-c3ccc(Cl)cc3)nc3ccccc23)c1	?	?	?	?	0%
CN(C)S(=O)(=O)c1ccc(N2CCCC2)c(C(=O)NC2(C)CCS(=O)(=O)C2)c1 (stereo not given)	/	/	-3%	2%	-13%
CC(C)(C)c1ccc(OCCCC(=O)Nc2nnc(C3CC3)s2)cc1	/	/	10µM*	?	/
CCOC(=O)CN1C(=O)S/C(=C/c2cc(C)n(-c3ccccn3)c2C)C1=O	4%	6%	?	?	4%
COC(=O)c1c(NC(=O)COC(=O)CNC(=O)c2ccco2)sc(C)c1C	-10%	-12%	5%	9%	5%
COc1ccc(CNC(=O)COC(=O)/C=C/c2ccc(Cl)cc2)cc1	1%	1%	3%	4%	-2%
CCC/C(C)=N/NC(=O)c1ccccc1O	?	?	?	6%	-10%
COc1cnc(-c2ccccn2)nc1Sc1cccc(Cl)c1	2µM*	8.9µM*	1.3µM*	1.3µM*	5%
N#C/C(=C\c1ccc(-c2ccc(F)cc2F)o1)c1nc2ccccc2[nH]1	/	/	13µM*	23µM*	-4%[12.3 µM]
COc1ccccc1/C=C1\SC(=S)N(CCC(=O)NC2=NCCS2)C1=O	4.5µM*	-7%	1%	1%	6%
CCc1ccc(-c2nc(CSCC(=O)NCc3ccccc3OC)c(C)o2)cc1	/	/	16µM*	21µM*	6%
S=C(NC1CCCC1)N1CCN(c2ncccn2)CC1	1%	10%[10 µM]	?	31%	8%
COC(=O)c1c(N2C(=O)[C@H]3[C@@H](C2=O)[C@]2(C(=O)Nc4c2ccc(C)c4C)N2CCC[C@@H]32)sc(C)c1C	15%	-12%	16µM*	18µM*	5%
Cc1ccc(C(=O)Nc2ccc(C)c(S(=O)(=O)N3CCOCC3)c2)c(C)c1	0%	10%	-22%	-27%	4%
CCOC(=O)c1ccc(NC(=O)c2cnn(-c3ccc(C)cc3C)c2C2CCN(C(=O)OC(C)(C)C)CC2)cc1	/	/	16µM*	?	0%
CCOC(=O)c1sc(NC(=O)CSc2nc(-c3ccco3)cc(C(F)(F)F)n2)c(C(=O)OC)c1C	-1%	-4%	-12%	-23%	-3%
CC(OC(=O)CN1C(=O)NC2(CCCC2)C1=O)C(=O)c1ccc(C(C)(C)C)cc1 (stereo not given)	/	/	-9%	2%	/
CC(C)COC(=O)N(C)C[C@@H]1OCc2cn(nn2)CCCC(=O)N([C@@H](C)CO)C[C@H]1C	/	/	-9%	2%	/
CC1CCN(c2c(NCc3ccc(C(=O)N4CCN(C5CCCCC5)CC4)cc3)c(=O)c2=O)CC1	22%	-5%	-16%	-19%	4%
CCSCc1nnc(SCC(=O)Nc2nccs2)n1CC	-27%	1%	1%	7%	1%
CC1=C(C(=O)OCc2ccccc2)C(c2cccc([N+](=O)[O-])c2)NC(=O)N1 (stereo not given)	27%	-8%	18µM*	?	/
N#Cc1cccc(-c2ccc3ncnc(NCc4ccccc4)c3c2)c1	?	?	26µM*	?	/
CCOc1ccc2[nH]c(=O)c(CN(Cc3cccs3)C(CC)c3nnnn3C(C)(C)CC)cc2c1 (stereo not given)	-1%	-12%	18µM*	21µM*	2%
C#CCN(C[C@@H]1[C@@H](OC(=O)NCc2ccc(OC)c(OC)c2)[C@@H](OC(=O)NCc2ccc(OC)c(OC)c2)Cn2c(=O)ccc(=O)n21)S(=O)(=O)c1ccc(C)cc1	/	/	15µM*	16µM*	/

Bioassay records (PubChem)
